This is a sample that favours compounds with a hit; in the whole collection about 7.5% have one here.
Rab9 prom act – Rab9 promoter activation | Huh7 Rab9 promoter-luciferase reporter, luminescence, 24 h | Potency, µM (doses to about 9.22 µM), without a hit: at the top dose activation, negative = inhibition, actives largely listed as activators | 320,000 compounds, 2.8% hits | AID 485297; further: % of control where 0% means no effect; nearly all actives have a fitted effect of over 60% in size
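Rab9 promoter-driven luciferase in stably transfected Huh7 cells; 1500 cells/well rested 2 h, exposed to compound in DMSO for 24 h at 37 °C, 5% CO2. Luminescence read 10 min after adding luciferase reagent at ambient temperature.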
SMN2 splice up – enhancers of SMN2 splice variant expression | 210,000 compounds, 2.8% hits | Potency, µM (highest dose often 46.1 µM), for the others: at the highest dose activity change, positive = activation, most hits filed as activators | HEK293 SMN2-luciferase splicing reporter, luminescence, 30-36 h | AID 1458; further: % of control where 0% means no effect; nearly all actives have a fitted effect of over 55% in size
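HEK293 cells carry an SMN2 […]–luciferase reporter in which exon 7 inclusion puts luciferase in frame. Cells were plated 10-12 h before compound addition, then incubated 30-36 h at 37C. ONE-Glo luminescence was read; sodium butyrate at 4.5 mM final served as control.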
FLuc modulator – firefly luciferase modulation, counter-screen for miR-21 project; purified FLuc, Km substrates, luminescence inhibition; 360,000 compounds, 6.9% hits; Potency, µM (top dose mostly 57.5 µM), inactives show at the top dose activity change, negative = inhibition, usual class: inhibitors;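 further: plate controls were vehicle for no effect and reference inhibitor for full effect; nearly all actives have a fitted effect of over 55% in size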
Target sequence (P08659 whole entry, looked up): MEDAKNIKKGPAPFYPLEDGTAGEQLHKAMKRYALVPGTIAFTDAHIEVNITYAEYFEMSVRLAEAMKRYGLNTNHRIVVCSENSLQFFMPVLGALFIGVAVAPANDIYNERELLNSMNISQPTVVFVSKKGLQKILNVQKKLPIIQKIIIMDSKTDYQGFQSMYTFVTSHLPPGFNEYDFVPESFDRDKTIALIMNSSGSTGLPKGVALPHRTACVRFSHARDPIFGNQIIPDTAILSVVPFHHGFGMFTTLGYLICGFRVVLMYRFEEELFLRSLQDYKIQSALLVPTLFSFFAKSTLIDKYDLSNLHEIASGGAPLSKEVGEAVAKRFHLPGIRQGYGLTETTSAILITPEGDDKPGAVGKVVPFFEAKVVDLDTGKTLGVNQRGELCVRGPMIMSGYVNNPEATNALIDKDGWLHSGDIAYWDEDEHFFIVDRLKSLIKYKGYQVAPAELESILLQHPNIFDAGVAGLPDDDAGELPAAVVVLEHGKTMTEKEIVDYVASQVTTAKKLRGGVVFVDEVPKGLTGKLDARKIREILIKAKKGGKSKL
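Purified P. pyralis luciferase (10nM final) with 10uM D-luciferin and 10uM ATP (Km levels) in 50mM Tris acetate pH 7.5, 10mM Mg acetate, 0.01% Tween-20, 0.05% BSA; qHTS 6-point titration, ~60 µM downward; luminescence read.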
ELG1 genotoxic – inducers of genotoxicity in HEK293T ELG1-luciferase cells. HEK293T ELG1-luciferase reporter, luminescence, 16 h. Potency, µM (top dose mostly 46 µM), inactives show at the top dose activity change, positive = activation, hits mostly activators. 330,000 compounds, 1.3% hits. AID 504466; further: % of control where 0% means no effect; nearly all actives have a fitted effect of over 60% in size
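Step 1: seed 2,000 HEK293T ELG1-luciferase cells per well. Step 2: add compound or DMSO, incubate 16 hr at 37 °C. Step 3: ONE-Glo, 30 min at room temperature, read luminescence.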
Luc counter – blocks Kinase-Glo luciferase, a counter-screen artifact; Kinase-Glo luciferase, ATP luminescence, 8 min; Potency, µM (top dose mostly 38.3 µM), for the others: at the highest dose activity change, negative = inhibition, hits mostly inhibitors; 200,000 compounds, 0.28% hits; AID 1379; further: on the % scale 0 is the no-effect control and ±100 the full control effect; nearly all actives have a fitted effect of over 60% in size
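Luminescence was the read-out, taken after 8-minute incubation at ambient temperature. Luciferase turned over luciferin with 10 uM ATP in imidazole pH 7.2 buffer containing KCl, MgCl2, Tween 20 and BSA.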
NPC1 promoter act – activates the NPC1 promoter | Huh7 NPC1 promoter luciferase reporter, 24 h | Potency, µM (titrated, usually from 9.22 µM), for the others: at the highest dose activation, most hits filed as activators | 320,000 compounds, 2.4% hits | AID 485313; further: % of control where 0% means no effect; nearly all actives have a fitted effect of over 60% in size
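Compounds in DMSO were transferred onto Huh7 NPC1-luciferase reporter cells pre-incubated 2 h; after 24 h at 37 °C, Amplite reagent was dispensed and luminescence recorded 10 min later.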
* hit, by the source's call; u = inconclusive; x = no result given; [ ] = remark or other dose. The call rests on the fitted dose curve; in most records, active means well fitted curve in the direction sought with a large enough effect; inconclusive means small, poorly fitted or top-dose-only effect, or another doubt; inactive means no such curve, though single readings can be large; an effect the other way counts as inactive or inconclusive. Potency means the concentration at half of the fitted maximal effect.

SMILES	Rab9 prom act	SMN2 splice up	FLuc modulator	ELG1 genotoxic	Luc counter	NPC1 promoter act
O=[N+]([O-])c1ccc(C(=S)N2CCCC2)cc1	-3%	2%	-3%	5%	-1%	0%
COC(=O)N1CCC2(CC1)CN(c1cccc(-c3ccccc3)c1)C2	x	-22%	x	x	-1%	x
CNC(=O)[C@@H](Cc1ccccc1)N(C)C(=O)[C@@H](Cc1ccc2ccccc2c1)N(C)C(=O)/C=C/CC(C)(C)N	x	8%	x	x	-3%	x
COc1ccc2c(=O)c(-c3ccc(OC)c(OC)c3)coc2c1	u	x	7.6µM*	u	x	u
Cc1ccc(NC(=O)CSc2nc3ccccc3n2CC(=O)N2CCC(C)CC2)cc1C	x	x	-13%	x	x	x
COc1ccc(-c2cn(-c3ccc(C)cc3)c(S(=O)(=O)CC(=O)Nc3ccc(F)cc3)n2)cc1	x	28%	u	x	x	x
COc1ccc(C(=O)c2oc3ccccc3c2NC(=O)COc2cccc(C)c2C)cc1	x	11%	2%	x	x	x
CCCCCCCCCC(=O)N/N=C/c1ccc(C)s1	3%	x	6%	u	-5%	0%
COc1cc(C(=O)Nc2cccc(S(=O)(=O)NCc3ccco3)c2)cc(OC)c1OC	-3%	x	1%	7%	x	-3%
O=C(CCC(=O)c1cccs1)c1cccs1	0.63µM*	x	4.8µM*	16µM*	-18%	1.3µM*
COc1cc(Nc2nc(-c3ccccc3)c3cc(C)ccc3n2)cc(OC)c1OC	2%	15%	17µM*	-2%	-2%	-4%
O=C(/C=C/c1ccc2c(c1)OCO2)Nc1nc(-c2ccc(F)cc2F)cs1	-12%	-82%	1%	8%	1%	-7%
CCOc1ccc(C2C(C(N)=O)=C(C)Nc3nc(-c4ccc(OC)cc4)nn32)cc1 (stereo not given)	x	-3%	u	x	x	x
COc1ccc(Cn2c(CNS(=O)(=O)c3ccc(Cl)s3)nc3cccnc32)cc1	x	x	-16%	x	x	x
CCOC(=O)N1N=C(c2ccccc2)CC1(O)C(F)(F)F (stereo not given)	2.2µM*	u	13µM*	u	-7%	3.5µM*
COc1ccc(-c2ccc(C(=O)C3CC3)cc2)cc1	1.8µM*	x	1.5µM*	2.9µM*	x	2.8µM*
Cc1[nH]n(C(N)=S)c(=O)c1N=Nc1ccc(Br)cc1	2.8µM*	x	2.4µM*	u	x	3.5µM*
COc1ccc(-c2noc(-c3nnn(-c4cc(C)ccc4C)c3N)n2)cc1	x	x	-7%	x	x	x
Cc1ccsc1CCN1C(=O)N(c2ccccc2)C(=O)C1CC(=O)Nc1ccc(F)cc1 (stereo not given)	x	18%	3%	x	x	x
Cc1cc(C)c(CN2CCN(C(=O)Cn3cnc4c(OCc5ccccc5)ncnc43)CC2)c(C)c1	x	x	x	1%	x	x
CC(C)C(=O)Nc1nnc(CCc2ccccc2)s1	1%	x	2%	12%	x	15%
COc1ccc(-c2nc(CC(=O)O)cs2)cc1OC	-7%	7%	1%	8%	-2%	0%
CC1CCc2sc(-c3n[nH]c(=S)o3)cc2C1 (stereo not given)	u	10µM*	6.7µM*	u	3%	u
CN(C)S(=O)(=O)Oc1cccc(C(=O)Nc2ccccc2Cl)c1	5.6µM*	12%	21µM*	u	1%	28%
C=CCN(CC=C)c1cnn(-c2nc3ccccc3[nH]2)c(=O)c1Cl	0.71µM*	x	6µM*	u	14µM*	2µM*
SMILES	Rab9 prom act	SMN2 splice up	FLuc modulator	ELG1 genotoxic	Luc counter	NPC1 promoter act
CC(C)Oc1ccc(C2CC(=O)N(c3ccc(C(=O)O)cc3)C2=O)cc1 (stereo not given)	0%	x	-7%	0%	-1%	-2%
Cc1c(NC(=O)C(C)OC(=O)/C=C/c2ccc3c(c2)OCO3)c(=O)n(-c2ccccc2)n1C (stereo not given)	7%	7%	15µM*	8%	-2%	0%
CCCn1c(=O)c(C(=O)N/N=C/c2ccccc2F)c(O)c2ccccc21	2.2µM*	13µM*	-7%	u	-1%	u
Cc1ccc(-c2cc(-c3ccccc3)no2)c(O)c1	2µM*	x	0.17µM*	0.37µM*	-17%	3.2µM*
Fc1ccc(CSc2nc3ncccc3[nH]2)cc1	u	u	13µM*	u	-9%	u
COC(=O)CCC(=O)c1oc2ccccc2c1NC(=O)CCCN1C(=O)c2ccccc2C1=O	4%	-19%	-4%	-1%	-2%	6%
